Reference: PubChem BioAssay
Activity calls are given as the source filed them.

How the values were obtained:
Albumin (Bos taurus) = Albumin (Bos taurus) (UniProt P02769); assay: compounds binding labelled BSA control protein – biochemical, small-molecule microarray, Alexa647 label, 635/667 nm fluorescence, artefact control for SMM control protein annotation, profiling panel (AID 1118); conditions: BSA-A647 binding, fluorescence 635 nm, higher = more signal;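 note: score merges 667 nm emission intensity and signal-to-noise per printed compound spot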
[1] = probe aXIP binding to arrayed compounds – biochemical, NeuroSMM set, 635/667 nm fluorescence, primary screen (AID 1119); conditions: small-molecule microarray, higher = more signal, called active from +8 up or from −8 down;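 note: probe is the protein aXip251-270 applied at 1 µg/mL to compound-printed slides; binding of probe to printed compounds measured as 667 nm fluorescence plus signal to noise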
[2] = probe aNOTCH3 binding on compound microarray – biochemical, small-molecule microarray, 635/667 nm fluorescence, primary screen (AID 1120); conditions: higher = more signal;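 note: probe is a biotin-tagged antibody raised against NOTCH3 rather than NOTCH3 protein; score merges spot fluorescence near 667 nm with spot signal to noise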
[3] = probe aNOTCH2 binding on compound microarray – biochemical, small-molecule microarray, 635/667 nm fluorescence, primary screen (AID 1121); conditions: higher = more signal;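 note: score merges feature fluorescence read at 667 nm with its signal to noise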
[4] = biological target: Carbonic anhydrase 2 (Homo sapiens) (UniProt P00918); assay: compounds binding carbonic anhydrase 2 – biochemical, small-molecule microarray, Alexa647-labelled CAII, profiling panel (AID 1122); conditions: CAII-A647 binding fluorescence, higher = more signal
[5] = COS7 lysate on small-molecule microarray, probe aHis, 635 nm (AID 1123); conditions: COS7 cell lysate, fluorescence, higher = more signal;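 note: z-score combines 667nm fluorescence intensity with signal-to-noise per printed compound spot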
[6] = probe aLAP1 signal on lysate-treated microarray – cell lysate, small-molecule microarray, COS7 lysate, primary screen (AID 1124); conditions: probe aLAP1, fluorescence, higher = more signal;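 note: lysate comes from COS7 cells expressing LAP1 and is applied at 0.3 µg/mL; score merges spot fluorescence near 667 nm with signal-to-noise over triplicate slides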
Sam68 (KHDRBS1) = assay: compounds binding KHDRBS1 protein – biochemical, small-molecule microarray, 635 nm fluorescence, primary screen (AID 1125); conditions: higher = more signal;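 note: score merges 667 nm channel intensity with signal to noise over triplicate slides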
[7] = test system: Chordin-like protein 2 (CHRDL2); assay: compounds binding chordin-like 2 – biochemical, small-molecule microarray, 635 nm fluorescence, primary screen (AID 1126); conditions: fluorescence 635 nm, higher = more signal;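 note: printed compound slides probed with Chrdl2 protein at 4 µg/mL for 1 h at 4 C; score merges 667 nm emission intensity with signal to noise over three replicate slides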
[8] = biological target: Concanavalin-A (Canavalia ensiformis) (UniProt P02866); assay: compounds binding concanavalin A lectin – biochemical, small-molecule microarray, Alexa647 label, 635 nm, artefact control for SMM control protein annotation, primary screen (AID 1127); conditions: ConA-A647 binding fluorescence, higher = more signal;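 note: z combines 667 nm emission intensity with signal-to-noise across three replicate slides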
[9] = compounds binding Alexa647 anti-His antibody – biochemical, small-molecule microarray, 635 nm fluorescence, artefact control for SMM control protein annotation, primary screen (AID 1128); conditions: higher = more signal;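 note: score merges feature fluorescence with signal-to-noise for each printed compound spot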
[10] = test system: Human papillomavirus type 1a E7 protein (residues 1-88); assay: HPV1a E7 small-molecule binders, primary screen, biochemical, small-molecule microarray, residues 1-88, 635 nm (AID 1129); conditions: small-molecule microarray binding, fluorescence 635 nm; higher = more signal
[11] = biological target: Focal adhesion kinase 1 (Homo sapiens) (UniProt Q05397); assay: PTK2 protein binding on printed compound slides – biochemical, small-molecule microarray, 635/667 nm fluorescence, BSA, DTT, primary screen (AID 1130); conditions: 635 nm fluorescence, higher = more signal;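 note: composite of spot emission at 667 nm and signal to noise over triplicate slides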
[12] = test system: Fibrinogen (Alexa647-labelled); assay: Alexa647-fibrinogen binding to printed small molecules – biochemical, small-molecule microarray, 635/667 nm fluorescence, artefact control for SMM control-protein annotation, profiling panel (AID 1131); conditions: fibrinogen-A647 binding fluorescence, higher = more signal;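 note: z-score merges 667 nm fluorescence with per-spot signal-to-noise over triplicate slides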
[13] = biological target: Follistatin (Homo sapiens) (UniProt P19883); assay: FST protein binding to printed compounds – biochemical, small-molecule microarray, 635/667 nm fluorescence, primary screen (AID 1132); conditions: 635 nm fluorescence, higher = more signal
[14] = biological target: Fibroblast growth factor 2 (Homo sapiens) (UniProt P09038); assay: basic fibroblast growth factor binding to printed compounds – biochemical, small-molecule microarray, 635/667 nm fluorescence, primary screen (AID 1133); conditions: FGF2, fluorescence 635/667, higher = more signal
[15] = JC-1 mitochondrial potential readout, lung cancer cells – cell-based, A549, JC-1 fluorescence, basal, 24 h, 100 nL, profiling panel (AID 1138); conditions: higher = more signal;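 note: A549 lung adenocarcinoma cells under basal conditions with no added stimulus; test concentration not given here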
Lefty1 = Lefty1 protein binding to printed compounds – biochemical, small-molecule microarray, 635/667 nm fluorescence, primary screen (AID 1139); conditions: fluorescence 635/667, higher = more signal
[16] = test system: wheat germ agglutinin (Triticum aestivum), Alexa647-labelled; assay: Alexa647-WGA lectin binding to printed small molecules – biochemical, small-molecule microarray, 635/667 nm fluorescence, artefact control for SMM control-protein annotation, profiling panel (AID 1140); conditions: WGA-A647 binding, 635 nm fluorescence, higher = more signal;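 note: score merges 667 nm feature emission with signal to noise over triplicate slides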
[17] = biological target: Luciferin 4-monooxygenase (Photinus pyralis) (UniProt P08659); assay: inhibition of purified Photinus pyralis luciferase – biochemical, luminescence, purified enzyme, 2006 set, primary screen (AID 1141); conditions: purified firefly luciferase, SteadyGlo luminescence, 30 min; higher = more signal, called active from +8 up or from −8 down;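 note: cell-free assay with purified firefly luciferase at 100 ng per well in PBS; test concentration not given here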
Chain of Luciferin 4-monooxygenase (Photinus pyralis) (P08659 whole entry, looked up): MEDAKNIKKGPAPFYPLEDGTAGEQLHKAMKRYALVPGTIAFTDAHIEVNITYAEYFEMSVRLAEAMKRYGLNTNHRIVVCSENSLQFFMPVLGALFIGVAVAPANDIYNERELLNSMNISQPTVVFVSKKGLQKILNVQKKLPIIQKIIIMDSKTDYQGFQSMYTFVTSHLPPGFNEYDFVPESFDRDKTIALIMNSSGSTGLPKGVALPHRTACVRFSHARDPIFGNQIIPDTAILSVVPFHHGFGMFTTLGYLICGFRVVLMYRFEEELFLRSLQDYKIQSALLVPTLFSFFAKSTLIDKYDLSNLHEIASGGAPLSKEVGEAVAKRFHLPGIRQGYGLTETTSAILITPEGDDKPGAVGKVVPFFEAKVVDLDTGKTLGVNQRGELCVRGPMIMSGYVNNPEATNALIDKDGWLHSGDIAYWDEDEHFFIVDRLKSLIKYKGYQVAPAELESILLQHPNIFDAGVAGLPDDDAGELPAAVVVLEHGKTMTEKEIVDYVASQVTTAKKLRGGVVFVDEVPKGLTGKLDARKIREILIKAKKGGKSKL

Chain of Focal adhesion kinase 1 (Homo sapiens) (Q05397 whole entry, looked up): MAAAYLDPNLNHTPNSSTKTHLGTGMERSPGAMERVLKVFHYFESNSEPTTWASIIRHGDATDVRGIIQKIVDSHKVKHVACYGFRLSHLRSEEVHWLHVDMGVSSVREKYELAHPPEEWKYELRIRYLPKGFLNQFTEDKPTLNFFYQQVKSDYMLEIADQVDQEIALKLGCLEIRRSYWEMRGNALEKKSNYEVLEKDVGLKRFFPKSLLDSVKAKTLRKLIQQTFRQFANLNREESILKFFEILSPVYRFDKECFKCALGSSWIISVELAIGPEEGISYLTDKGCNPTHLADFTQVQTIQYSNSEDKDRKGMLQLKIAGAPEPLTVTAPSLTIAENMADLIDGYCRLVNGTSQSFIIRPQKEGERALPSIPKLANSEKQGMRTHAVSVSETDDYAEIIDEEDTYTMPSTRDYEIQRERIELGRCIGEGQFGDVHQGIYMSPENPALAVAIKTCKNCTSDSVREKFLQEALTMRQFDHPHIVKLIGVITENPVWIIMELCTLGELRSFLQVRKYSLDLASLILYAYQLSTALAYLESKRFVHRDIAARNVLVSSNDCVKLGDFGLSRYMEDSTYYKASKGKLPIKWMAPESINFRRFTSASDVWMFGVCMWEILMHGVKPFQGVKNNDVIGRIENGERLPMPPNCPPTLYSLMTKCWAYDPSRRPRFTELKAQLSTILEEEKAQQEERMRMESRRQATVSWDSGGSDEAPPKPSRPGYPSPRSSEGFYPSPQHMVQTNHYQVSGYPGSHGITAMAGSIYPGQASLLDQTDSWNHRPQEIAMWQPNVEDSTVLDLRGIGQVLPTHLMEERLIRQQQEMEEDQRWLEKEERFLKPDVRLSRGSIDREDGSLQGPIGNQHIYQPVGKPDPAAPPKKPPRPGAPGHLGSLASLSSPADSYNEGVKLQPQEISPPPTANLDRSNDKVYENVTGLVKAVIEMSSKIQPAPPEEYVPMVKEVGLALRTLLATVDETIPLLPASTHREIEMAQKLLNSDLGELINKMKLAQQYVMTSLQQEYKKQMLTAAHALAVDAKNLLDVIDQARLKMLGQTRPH
Chain of Fibroblast growth factor 2 (Homo sapiens) (P09038 whole entry, looked up): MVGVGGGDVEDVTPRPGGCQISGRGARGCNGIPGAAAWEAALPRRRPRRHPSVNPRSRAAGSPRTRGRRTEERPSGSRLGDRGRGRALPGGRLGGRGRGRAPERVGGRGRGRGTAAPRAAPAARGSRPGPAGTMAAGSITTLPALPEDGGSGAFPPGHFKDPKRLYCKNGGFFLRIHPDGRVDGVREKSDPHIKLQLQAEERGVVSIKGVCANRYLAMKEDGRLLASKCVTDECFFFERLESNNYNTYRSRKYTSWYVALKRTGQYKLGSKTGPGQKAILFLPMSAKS
Chain of Albumin (Bos taurus) (P02769 whole entry, looked up): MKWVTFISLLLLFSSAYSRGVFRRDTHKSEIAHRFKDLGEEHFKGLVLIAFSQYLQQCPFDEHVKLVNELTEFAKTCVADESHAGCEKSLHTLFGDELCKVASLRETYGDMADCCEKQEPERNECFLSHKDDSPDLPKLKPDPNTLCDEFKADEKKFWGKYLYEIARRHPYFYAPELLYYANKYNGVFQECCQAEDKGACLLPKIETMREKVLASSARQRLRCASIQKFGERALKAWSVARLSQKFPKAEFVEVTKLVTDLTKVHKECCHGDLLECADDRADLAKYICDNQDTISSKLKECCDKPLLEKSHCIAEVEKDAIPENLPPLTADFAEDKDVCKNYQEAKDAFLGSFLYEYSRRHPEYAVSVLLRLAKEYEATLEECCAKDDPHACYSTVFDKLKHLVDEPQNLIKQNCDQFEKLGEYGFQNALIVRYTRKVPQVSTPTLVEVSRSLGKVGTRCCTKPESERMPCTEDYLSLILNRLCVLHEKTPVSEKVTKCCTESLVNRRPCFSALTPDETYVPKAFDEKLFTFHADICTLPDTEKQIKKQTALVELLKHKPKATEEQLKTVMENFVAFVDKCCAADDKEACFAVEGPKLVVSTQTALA
Chain of Concanavalin-A (Canavalia ensiformis) (P02866 whole entry, looked up): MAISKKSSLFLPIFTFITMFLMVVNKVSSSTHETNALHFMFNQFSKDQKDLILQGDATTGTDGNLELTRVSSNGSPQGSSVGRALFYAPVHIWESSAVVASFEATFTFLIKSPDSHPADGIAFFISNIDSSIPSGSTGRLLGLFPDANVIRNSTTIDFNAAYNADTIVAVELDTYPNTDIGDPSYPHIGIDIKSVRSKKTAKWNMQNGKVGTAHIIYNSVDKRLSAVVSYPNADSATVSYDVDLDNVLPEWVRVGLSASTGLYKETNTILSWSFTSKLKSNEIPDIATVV
Chain of Follistatin (Homo sapiens) (P19883 whole entry, looked up): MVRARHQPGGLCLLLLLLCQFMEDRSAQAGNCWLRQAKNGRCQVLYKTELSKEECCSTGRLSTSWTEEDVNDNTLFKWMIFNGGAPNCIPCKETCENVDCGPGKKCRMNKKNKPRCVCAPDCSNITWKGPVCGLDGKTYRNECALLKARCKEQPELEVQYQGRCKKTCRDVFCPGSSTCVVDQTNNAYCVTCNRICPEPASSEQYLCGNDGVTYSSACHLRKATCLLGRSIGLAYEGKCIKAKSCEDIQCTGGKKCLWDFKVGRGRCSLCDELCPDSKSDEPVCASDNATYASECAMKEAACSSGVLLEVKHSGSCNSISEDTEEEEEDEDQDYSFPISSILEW

| Compound | composite z-score (Albumin (Bos taurus)) | composite Z-score [1] | composite z-score [2] | composite z-score [3] | composite z-score [4] | composite z-score [5] | composite z-score [6] | composite z-score (Sam68 (KHDRBS1)) | composite z-score [7] | composite z-score [8] | composite z-score [9] | composite z-score [10] | composite z-score [11] | composite z-score [12] | composite z-score [13] | composite z-score [14] | z-score [15] | composite z-score (Lefty1) | composite z-score [16] | z-score [17] |
| --- | --- | --- | --- | --- | --- | --- | --- | --- | --- | --- | --- | --- | --- | --- | --- | --- | --- | --- | --- | --- |
| CCOC(=O)C1=C[C@@H](C(C)(C)C)N(S(=O)(=O)c2ccc(C)cc2)[C@H]1c1ccc(C#N)cc1 | 0.684 | -0.795 (inactive) | 0.0935 | 0.0655 | 0.632 | 2.72 | 0.969 | 1.31 | 0.582 | 1.09 | 1.16 | 1.23 | 0.637 | 0.996 | 0.599 | 0.0014 | 1.53 | 0.307 | 1.08 | 1.82 (inactive) |
| O=C(O)[C@H](Cc1ccccc1)n1cc(C2(O)CCCCC2)nn1 | 0.568 | 0.217 (inactive) | 0.0191 | -0.147 | 0.54 | 1.46 | 0.0496 | 1.01 | -0.0151 | 0.463 | 0.689 | 0.357 | 0.736 | 0.52 | 0.142 | 0.278 | -0.141 | 0.676 | 0.0402 | -0.0102 (inactive) |
| CCCC[C@H]1OB(O)C[C@H]2C1=C(COc1ccccc1)C[C@H]1C(=O)C=CC(=O)[C@H]12 | -0.339 | 0.229 (inactive) | -0.0333 | -0.0942 | -0.173 | -0.145 | -0.317 | 0.564 | 0.647 | 0.315 | 0.219 | 0.398 | 0.628 | 0.951 | 1.06 | 0.696 | 1.04 | 1 | 0.22 | -2.36 (inactive) |
| COC(=O)[C@@]1(Cc2ccc(F)cc2)[C@H]2c3cc(C(=O)N(C)C)n(C)c3C[C@H]2CN1C(=O)c1ccccc1 | 0.637 | 0.343 (inactive) | 0.224 | 0.352 | 0.777 | 1.37 | 0.33 | -0.333 | -0.401 | 0.768 | 2.58 | 0.372 | 0.154 | -0.0862 | -0.524 | 0.263 | 0.239 | -0.795 | 0.229 | 0.053 (inactive) |
| O=C1C[C@]2(c3ccc([N+](=O)[O-])cc3)C(=O)N(C3CC3)c3cc(CO)ccc3[C@H]2N1C1CCCCC1 | -0.806 | 0.127 (inactive) | -0.103 | -0.172 | -0.0953 | 0.792 | 0.835 | 0.0418 | -0.308 | 0.55 | -0.268 | -0.115 | 0.0202 | -0.408 | -0.0193 | 0.173 | -0.22 | -0.0446 | 0.0523 | 0.277 (inactive) |
| O=C1N(CCS(=O)(=O)c2ccccc2)c2ccccc2C[C@]12N=C(c1ccc(OCCCO)cc1)O[C@@H]2c1ccccc1 | 0.815 | 1.86 (inactive) | -0.221 | -0.0694 | 0.584 | 3.22 | 2.17 | 1.29 | 1.25 | 1.05 | 2.16 | 0.806 | 0.311 | 0.783 | 1.41 | 1.71 | 0.972 | 0.393 | 0.392 | -0.889 (inactive) |
| CCOC(=O)C1=CC[C@@H](c2ccc(OC)cc2)N(S(=O)(=O)c2ccc(C)cc2)[C@H]1c1ccc(C)cc1 | 0.446 | 0.477 (inactive) | 0.0203 | -0.084 | 0.222 | 1.99 | 0.423 | 1.34 | -0.554 | 0.669 | 1.23 | 1.18 | 0.389 | 0.844 | 0.633 | -0.0931 | 3.2 | 0.333 | 0.803 | 1.1 (inactive) |
| [N-]=[N+]=Nc1ccccc1C[C@@]1(C(=O)NCc2ccccc2)N=C(c2ccc(OCCCO)cc2)O[C@@H]1c1ccccc1N=[N+]=[N-] | 0.913 | 0.605 (inactive) | 0.467 | -0.0211 | 0.398 | 1.99 | -0.136 | 1.14 | -0.656 | 1.12 | 1.27 | 1.17 | 0.268 | 0.664 | 1.32 | 0.32 | 0.197 | -0.0327 | 1.03 | -2.56 (inactive) |
| C[C@]1(C(=O)O)c2ccccc2C(=O)N(Cc2cc(F)cc(C(F)(F)F)c2)[C@H]1c1ccc(CO)cc1 | 0.286 | -0.228 (inactive) | -0.0126 | -0.182 | 0.677 | 1.6 | -0.276 | 0.0491 | 0.447 | 0.255 | 0.201 | 0.349 | 0.263 | 0.955 | 0.88 | 0.299 | -1.06 | 0.956 | 0.0471 | 0.759 (inactive) |
| CO[C@H]1O[C@H](CO)[C@@H](OC(=O)Nc2ccc3c(c2)OCO3)[C@H](OC(=O)Nc2ccccc2-c2ccccc2)[C@H]1OC(=O)Nc1ccccc1-c1ccccc1 | 0.287 | 0.0432 (inactive) | 0.214 | 0.084 | 0.687 | 2.27 | 0.869 | 1.29 | -0.162 | 1.03 | 1.73 | 1.26 | 1.17 | 0.435 | 0.694 | 0.819 | -0.559 | -0.152 | 0.331 | -1.22 (inactive) |
| COC(=O)C(CC#Cc1ccc2c(c1)[C@]1(C(=O)N2)[C@H](C(=O)N2CCc3cc(OC)c(OC)cc3C2)[C@H]2C(=O)O[C@H](c3ccccc3)[C@H](c3ccccc3)N2[C@@H]1c1ccccc1OCCO)C(=O)OC | 0.27 | 0.112 (inactive) | 0.0793 | -0.135 | 0.59 | 2.3 | -0.461 | 1.3 | 0.463 | 1.14 | 1.21 | 1.19 | 0.536 | 0.613 | 1.4 | 1.39 | -1.64 | 1.55 | 1.17 | -0.134 (inactive) |
